Twelve compounds from PubChem BioAssay can be followed below.

Structures are written as SMILES. A number with no mark means an inactive call. Activity calls are given as the source filed them.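 The calls were made as follows, unless noted: active = mean inhibition over 43.08%, the solvent-only control mean plus 3 SD; inactive = the rest.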

For experiment [1], the target named is Nuclear receptor coactivator 3 (Homo sapiens) (UniProt Q9Y6Q9). Briefly: SRC3 coactivator transcriptional activity inhibitors, confirmation, cell-based, luminescence, quadruplicate (AID 588792).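 Also: 0% = DMSO treated cells and 100% = gossypol at 36 µM.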 As to conditions: HEK293 GAL4-SRC3 luciferase reporter, at 3.6 µM, stronger effect = higher value. (In general: A reporter such as luciferase makes a cellular process visible.)
Sequence of Nuclear receptor coactivator 3 (Homo sapiens) (Q9Y6Q9 whole entry, looked up, the tested form may be a part): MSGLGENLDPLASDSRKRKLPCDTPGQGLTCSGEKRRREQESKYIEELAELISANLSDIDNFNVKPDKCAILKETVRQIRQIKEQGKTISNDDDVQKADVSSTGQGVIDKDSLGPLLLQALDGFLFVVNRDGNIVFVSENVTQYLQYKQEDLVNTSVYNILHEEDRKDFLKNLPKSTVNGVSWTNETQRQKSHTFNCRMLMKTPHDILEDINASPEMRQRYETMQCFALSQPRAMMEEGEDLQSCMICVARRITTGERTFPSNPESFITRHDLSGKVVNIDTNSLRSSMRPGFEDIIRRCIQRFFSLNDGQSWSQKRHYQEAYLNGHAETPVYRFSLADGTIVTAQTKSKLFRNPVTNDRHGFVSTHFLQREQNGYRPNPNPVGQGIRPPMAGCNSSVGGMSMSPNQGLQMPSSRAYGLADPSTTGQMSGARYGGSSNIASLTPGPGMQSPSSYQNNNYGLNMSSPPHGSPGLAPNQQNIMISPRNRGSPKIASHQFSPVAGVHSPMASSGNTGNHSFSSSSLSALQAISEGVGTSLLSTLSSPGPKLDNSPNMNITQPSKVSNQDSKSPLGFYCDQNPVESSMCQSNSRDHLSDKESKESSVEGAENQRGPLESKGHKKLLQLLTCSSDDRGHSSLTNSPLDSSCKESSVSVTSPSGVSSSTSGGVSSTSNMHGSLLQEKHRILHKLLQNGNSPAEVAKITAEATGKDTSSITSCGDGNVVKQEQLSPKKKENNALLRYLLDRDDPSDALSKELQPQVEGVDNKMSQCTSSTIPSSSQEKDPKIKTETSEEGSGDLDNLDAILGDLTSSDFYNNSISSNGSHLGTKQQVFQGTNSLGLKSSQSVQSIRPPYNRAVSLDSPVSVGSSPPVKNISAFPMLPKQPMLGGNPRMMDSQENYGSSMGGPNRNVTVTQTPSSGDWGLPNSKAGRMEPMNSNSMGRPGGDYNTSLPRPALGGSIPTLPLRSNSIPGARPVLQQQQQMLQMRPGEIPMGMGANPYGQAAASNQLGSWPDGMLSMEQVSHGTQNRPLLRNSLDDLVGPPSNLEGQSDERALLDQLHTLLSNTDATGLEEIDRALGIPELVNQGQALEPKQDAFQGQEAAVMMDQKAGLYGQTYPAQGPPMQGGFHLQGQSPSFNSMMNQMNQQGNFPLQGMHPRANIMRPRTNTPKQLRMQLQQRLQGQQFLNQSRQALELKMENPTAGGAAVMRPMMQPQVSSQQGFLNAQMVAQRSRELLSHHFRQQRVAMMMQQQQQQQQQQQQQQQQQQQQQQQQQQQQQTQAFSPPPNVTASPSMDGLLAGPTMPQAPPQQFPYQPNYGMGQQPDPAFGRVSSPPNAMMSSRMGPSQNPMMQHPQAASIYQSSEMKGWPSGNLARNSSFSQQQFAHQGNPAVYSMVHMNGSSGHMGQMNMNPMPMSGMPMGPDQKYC

For experiment [2], the system named is transactivating tegument protein VP16 (Human herpesvirus 1), Gal4-VP16 luciferase reporter. Briefly: VP16 transactivation inhibitors, counter-screen for SRC3 inhibitor project, cell-based, luminescence, high throughput (AID 588794; in the data active = inhibition above about 30%). As to conditions: mammalian cells, VP16-driven luciferase reporter luminescence; at 3.6 µM; stronger effect = higher value.

`COC(=O)c1sc(NC(=O)c2cc(-c3ccccc3)nc3ccccc23)c(C#N)c1C`: the inhibition is 5.32% in experiment [1] and 38.6% (active) in experiment [2].

For `CC(C)(Sc1cc(C(C)(C)C)c(O)c(C(C)(C)C)c1)Sc1cc(C(C)(C)C)c(O)c(C(C)(C)C)c1`, the inhibition in experiment [1] is 15.9%; in experiment [2] it was -0.87%.

Regarding `O=C(N/N=C/c1ccc(O)cc1O)c1ccc(NC(=O)C2CCCCC2)cc1`, the inhibition is 9.15% in experiment [1] and 10.4% in experiment [2].

With `Cc1ccc(C(=O)C[n+]2ccc(Cc3ccccc3)cc2)cc1`, the inhibition in experiment [1] is -4.6%; in experiment [2] it was 14.8%.

As for `CCn1c(C)nc2cc(C(=O)N/N=C(\C)c3ccc(OC)cc3O)ccc21`, the inhibition in experiment [1] was 24.6%; in experiment [2], 8.7%.

For the compound `CC(=O)Nc1ccc(OCC(O)Cn2c3ccccc3c3ccccc32)c(C)c1` (centres undefined), the results for the inhibition in experiment [1] and in experiment [2] were -0.56% and -0.54%, respectively.

For the compound `O=C(NCc1cccs1)C1CCCN(C(=O)Nc2ccc(F)cc2)C1` (centres undefined), the inhibition in experiment [1] is -1.07%; in experiment [2], 5.59%.

In the case of `Cc1ccc(C(=O)NC2c3ccccc3-c3ccccc32)cc1`, the inhibition was 11.3% in experiment [1] and 12.1% in experiment [2].

With `C/C(=N\NC(=O)c1cc(-c2cccnc2)nc2ccccc12)c1ccc(O)cc1O`, the results for the inhibition in experiment [1] and in experiment [2] were 48.4% (active) and 29.9% (active), respectively.

For the compound `Brc1ccc(N=Nc2ccc3ccccc3n2)cc1`, the inhibition in experiment [1] was 51.2% (active); in experiment [2], 33.7% (active).

In the case of `CN1CCN(Cc2cc(COCc3ccccc3)c3cccnc3c2O)CC1`, the inhibition is 20.5% in experiment [1] and 31% (active) in experiment [2].

For the compound `O=c1[nH]c(=O)n([C@H]2C[C@H](O)[C@@H](CO)O2)cc1Br`, the inhibition was 14.7% in experiment [1] and 16.2% in experiment [2].

As a reminder, the inhibition is the change of the read-out against control, counted positive when it falls.
